# About 2,400 (0.65%) of roughly 370,000 compounds were called active. The sample as a whole holds a higher share of actives than the screen did. Values without a mark were called inactive.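 How the source made its calls: active means inhibition above the screen-wide mean plus 3 SD (cut at about 13% in these data); inactive means the rest.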
# Test system: HIV-1 integrase (with human LEDGF/p75)
# Assay: blockers of LEDGF/p75-dependent integrase strand transfer – biochemical, TR-FRET, high throughput, primary screen (AID 743269);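 further: signal is the Cy5 over europium emission ratio at 671 and 618 nm; 0% = plate median of compound wells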
# Settings: TR-FRET IN-LEDGF/p75 DNA integration, Eu/Cy5; at 3.7 µM; active compounds read high
row,Structure (SMILES),inhibition
1,CCOC(=O)C1(Cc2ccccc2)CCN(Cc2cn(C(C)=O)c3ccccc23)CC1,-1.3%
2,COc1cccc(N2CCN(CC(=O)N(C)Cc3ccc(F)cc3)CC2)c1,-2.54%
3,CN(O)C(=S)c1ccccc1,21.8% (active)
4,Nn1c(SCC(=O)Nc2ccc(S(N)(=O)=O)cc2)nnc1-c1n[nH]c2c1CCC2,5.06%
5,COC(=O)C[C@@H]1CC[C@H]2[C@@H](COc3ccc(NS(=O)(=O)CC(F)(F)F)cc3C(=O)N2C)O1,-3.99%
6,CCOC(=O)[C@]12CCCC=C1N(Cc1ccc(OC)cc1)C(=O)[C@@H]2CC(=O)NCc1cccs1,0.74%
7,Cc1ccc(CSc2nnc(SCC(=O)NN=Cc3cc(Br)ccc3F)s2)cc1,3.4%
8,Cc1ccc(C(=O)NC(=S)Nc2ccc3[nH]c(=O)[nH]c3c2)cc1C,16.7% (active)
9,N#Cc1ccc(OC[C@@H](O)CN2CCC(C(O)(c3ccccc3)c3ccccc3)CC2)c(F)c1,1.07%
10,OC(c1ccccc1)C(CN1CCOCC1)c1ccccc1 (stereo unspecified),2.05%
11,O=S1(=O)c2c(NCc3ccco3)cccc2Oc2ccccc2CN1Cc1cn(Cc2cccc(C(F)(F)F)c2)nn1,-4.08%
12,CC1(C(=O)NS(=O)(=O)c2ccccc2)CCN1C(=O)Cc1ccc(-c2ccccc2)cc1 (stereo unspecified),19.2% (active)
13,COC(=O)[C@]12C[C@H](CC(=O)NCC34CC5CC(CC(C5)C3)C4)C(=O)N(Cc3ccc(Cl)cc3Cl)C1=C[C@H](COCc1ccccc1)O[C@@H]2C,-4.42%
14,CCCNC(=O)C1(C)CCN1C(=O)Cc1ccc(-c2ccccc2)cc1 (stereo unspecified),0.51%
15,CC(C)N1CCCCC(NC(=O)c2ccc3ccccc3c2)C1=O (stereo unspecified),0.96%
16,Cc1sc2nc(SCC(=O)c3ccc(O)c(O)c3)n(Cc3ccco3)c(=O)c2c1C,34.8% (active)
17,Cc1ccc(NC(=O)Cc2cccc(F)c2)c(S(=O)(=O)N2CCOCC2)c1,1.83%
18,COc1ccc(C(=O)OCCN(C)C2CN(Cc3cn(Cc4cccc(C)c4)nn3)S(=O)(=O)C2)cc1OC (stereo unspecified),4.74%
19,COc1ccc(Cn2cc(COC(=O)N(C)Cc3ccccc3)nn2)cc1,2.21%
20,C=CCOC/C=C/C#CCN(CC=C)Cc1ccc(OC)cc1OC,5.5%
21,CCOC(=O)c1cnc2sccn2c1=O,2.78%
22,COc1ccccc1C1CC(=O)n2c(nc(-c3ccccc3)c2-c2ccccc2)S1 (stereo unspecified),-1.14%
23,COCCNC(=O)Nc1ccc2nc(-c3ccco3)c(-c3ccco3)nc2c1,90.1% (active)

row,Structure (SMILES),inhibition
1,CC1(C(=O)NS(=O)(=O)c2cccs2)CCN1C(=O)Cc1ccc(-c2ccccc2)cc1 (stereo unspecified),-0.36%
2,COC(=O)[C@@]12CCCCC3=C1N(CCC3)C(=O)[C@H]2CC(=O)NCc1cccc2ccccc12,0.3%
3,COc1ccc(CN2CCN(Cc3cn(C)nc3-c3ccccc3)CC2CCO)c(C)c1C (stereo unspecified),3.11%
4,COC(=O)/C(C#N)=C/c1occc1C,1.63%
5,Cc1ccc(C(=O)N/C(=C/c2cccs2)C(=O)N2CCCCC2)cc1,33% (active)
6,COC(=O)[C@]12C[C@H](CC(=O)N3CCN(C(=O)C4CC4)CC3)C(=O)N(CCC3=CCCCC3)C1=C[C@H](C(C)C)O[C@@H]2C1CC1,-2.49%
7,O=C(Nc1nnc(-c2ccccc2)o1)c1cccc(S(=O)(=O)N2CCOCC2)c1,4.42%
8,COc1ccc(C2CC=C(C(=O)O)C(c3ccccc3F)N2S(=O)(=O)c2ccc(C)cc2)cc1OC (stereo unspecified),-2.7%
9,O=S1(=O)c2c(cccc2N2CCSCC2)Oc2ccccc2CN1Cc1cn(Cc2ccc(F)cc2)nn1,-4.35%
10,Cc1ccc(Cn2cc(CN3[C@@H](CC(C)C)COc4ccc(Cl)cc4S3(=O)=O)nn2)cc1,1.01%
11,CC(=O)N1CCc2cc(S(=O)(=O)NCCC(=O)N3CCCC3)ccc21,-3.8%
12,CSc1ccc(C=Nn2c(-c3ccc(F)cc3)n[nH]c2=S)cc1,1.18%
13,O=C(NC1CCCCC1)N1CCc2[nH]c3ccccc3c2C1,35.1% (active)
14,O=C(CO/N=C/c1ccccc1O)NNC(=O)c1ccccc1Cl,3.91%
15,Clc1ccc(-n2c(COc3ccccc3)nnc2SCc2nc3ccccc3[nH]2)cc1,-0.48%
16,Cc1sc2nc(SCC(N)=O)n(C)c(=O)c2c1C,1.58%
17,C=CC1=C(C(=O)O)N2C(=O)[C@@H](NC(=O)/C(=N/OCC(=O)O)c3csc(N)n3)[C@H]2SC1,63.4% (active)
18,CCc1c(-c2ccccc2)nc(N)c(C#N)c1-c1cccs1,0.5%
19,N[C@@H](Cc1ccccc1)C(=O)N1CCC[C@@H]1C(=O)N1CCC2CCN(S(=O)(=O)c3ccccc3)CC21 (stereo partly specified),3.42%
20,O=C(Nc1nc2ccc(Cl)cc2s1)c1cc(-c2ccc(Cl)cc2)nc2ccccc12,6.18%
21,CC(=O)O[C@@]1(C(C)=O)CCC2[C@H]3C=C(C)C4=CC(=O)CC[C@@]4(C)C3CC[C@]21C (stereo partly specified),-5.1%
22,O=[N+]([O-])c1ccc(C=Nc2ccc(Cl)cc2Cl)s1,-0.56%
23,O=C(c1cccc(C(F)(F)F)c1)N1CC[C@H]2[C@H](CCCN2Cc2cc(F)cc(F)c2)C1,86.5% (active)
